HCV inhibitor – qHTS Assay for Inhibitors of Hepatitis C Virus (HCV); Huh7.5.1 HCVcc-Cre infection, luciferase reporter, 44 h; Potency, µM (doses to about 41.8 µM), usual class: inhibitors; 340,000 compounds, 3.4% hits
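A cell-based infection assay in which seeded cells (1,000 per well) receive test compound after 4 h, are inoculated with HCVcc-Cre at approximately 0.5 moi, and are incubated 44 h before luminescence detection.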
AMA1-RON2 inh – qHTS for Inhibitors of AMA1-RON; Towards Development of Antimalarial Drug Lead: Primary Screen; Plasmodium falciparum AMA1 (3D7) - RON2 peptide interaction; AlphaScreen AMA1-biotinylated RON2 peptide binding; Potency, µM (titrated, usually from 58.2 µM), usual class: inhibitors; 360,000 compounds, 0.2% hits; AID 720542, 2013; note: nearly all actives have a fitted effect of over 45% in size
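AMA1 (3D7) with his tag at 25 nM final met compounds first, then biotinylated RON2 peptide at 25 nM; detection used donor plus acceptor beads, 10 µg/mL apiece, read by AlphaScreen after 30 min at room temperature.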
Shiga inhibitor – A qHTS for Small Molecule Inhibitors of Shiga Toxin; AID 2315, 2010; 290,000 compounds, 9.2% hits; Vero cells, Shiga toxin protein synthesis inhibition reporter; inhibition, % at 38.7 µM; in the data active = inhibition mostly above about 28%, no sharp cut-off; inactive = mostly below about 43%
Pf growth 48h – Primary qHTS for delayed death inhibitors of the malarial parasite plastid, 48 hour incubation; P. falciparum luciferase growth in erythrocytes, 48 h; Potency, µM (top dose mostly 28.7 µM), hits mostly inhibitors; 310,000 compounds, 5.9% hits; AID 504832, 2011
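Compounds are pin-transferred into medium, infected erythrocytes (2% hematocrit, 0.1% parasitemia final) are added, and plates sit one parasite generation at 37 C in 5% CO2. Detection reagent is then added and luminescence measured.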
CHX counter – Cycloheximide Counterscreen for Small Molecule Inhibitors of Shiga Toxin; 300,000 compounds, 12% hits; cell reporter, cycloheximide protein synthesis inhibition counterscreen; AID 2314, 2010; max response, %; in the data active = max response mostly above about 13%, no sharp cut-off; inactive = mostly below about 14%; note: read at 38.3 µM for the half of the compounds with a filed dose
Pf growth 96h – Primary qHTS for delayed death inhibitors of the malarial parasite plastid, 96 hour incubation | P. falciparum luciferase reporter growth, 96 h | Potency, µM (series often up to 28.7 µM), usual class: inhibitors | 320,000 compounds, 6.9% hits
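Cell-based qHTS: luciferase-tagged P. falciparum in erythrocytes (2% hematocrit, 0.05% parasitemia final) incubated with compounds for 96 hours, 37 C, 5% CO2; luciferase detection reagent then added and luminescence measured.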
Large screens that a line does not name were inactive. A selection: hits, their analogues and other compounds. The true share with any hit is near 21%. Unless noted, calls come from the whole dose curve; as a rule, active = well fitted curve in the direction sought with a large enough effect; inconclusive = small, poorly fitted or top-dose-only effect, or another doubt; inactive = no such curve, though single readings can be large; an effect the other way counts as inactive or inconclusive.

Cc1c(CC(=O)N2C[C@H]3C[C@@H](C2)c2cccc(=O)n2C3)c(=O)oc2c(C)c(O)ccc12	none
Cc1cc(C)cc(NC(=S)N2CCN(S(=O)(=O)c3ccccc3)CC2)c1	HCV inhibitor inconclusive, Pf growth 48h inconclusive, Pf growth 96h 3.7µM
CCOC(=O)C1C(c2ccc(O)c(O)c2)NC(=S)NC1(O)C(F)(F)F (configuration not stated)	Pf growth 96h 11.7µM
CC(=O)c1cnc(Nc2cccc(C)c2)s1	HCV inhibitor inconclusive, Shiga inhibitor 119, CHX counter 48
CCN(CC(=O)Nc1ccc2c(c1)OCCO2)C(=O)/C=C/c1ccccc1	CHX counter 36
O=C(CCc1nc(-c2ccccc2F)no1)NC1CCCCC1	CHX counter 8.6 (no result: Pf growth 96h)
O=C(NC1CCCC1)C1CCCN1C(=O)Nc1ccccc1 (configuration not stated)	none
CC(C(=O)c1ccc(-c2ccccc2)cc1)[n+]1ccccc1 (configuration not stated)	HCV inhibitor inconclusive, Pf growth 48h 8.3µM, Pf growth 96h 2.3µM
O=C(CCNC(=O)c1ccccc1Cl)Nc1cccc(S(=O)(=O)N2CCCC2)c1	Pf growth 48h inconclusive, Pf growth 96h inconclusive (no result: Shiga inhibitor, CHX counter)
N#Cc1ccccc1CCN1C(=O)c2ccccc2C1=O	CHX counter 41 (no result: Shiga inhibitor)
CCOc1ccccc1NC(=O)NCCCCc1ccccc1	HCV inhibitor inconclusive, Pf growth 48h inconclusive, Pf growth 96h inconclusive
COc1cc(C#Cc2c(-c3cncn3C)n(C)c3ccc(-c4ccc(OC)nc4)cc23)cc(OC)c1	Pf growth 48h inconclusive, Pf growth 96h 0.093µM (no result: Shiga inhibitor, CHX counter)
COc1ccccc1C(=O)Nc1nc(-c2ccc(S(=O)(=O)N3CCOCC3)cc2)cs1	HCV inhibitor 3.5µM, Pf growth 96h inconclusive (no result: Pf growth 48h)
COc1ccc(CN2C(=O)c3ccccc3C2C(=O)NC2CCCCCC2)c(OC)c1 (configuration not stated)	Pf growth 48h inconclusive, Pf growth 96h inconclusive
O=[N+]([O-])c1cc(C2Nc3cccc4cccc(c34)N2)ccc1Cl	HCV inhibitor inconclusive, Pf growth 48h 2.9µM
COc1ccc(C(=O)Nc2nc3ccccc3c(=O)[nH]2)cc1	Shiga inhibitor 82.5, CHX counter 43.9 (no result: Pf growth 96h)
CN(C)/C=N/c1ncc(C(=O)c2ccc3ccccc3c2)s1	HCV inhibitor inconclusive, CHX counter 33
CCN(CC)S(=O)(=O)c1ccc(N2CCOCC2)c(NC(=O)c2nn(C(C)C)c(=O)c3ccccc23)c1	none (no result: HCV inhibitor, Shiga inhibitor, Pf growth 48h, CHX counter, Pf growth 96h)
COc1ccc(OCC(=O)NC2CC(C)(C)NC(C)(C)C2)cc1	CHX counter 31.3, Pf growth 96h inconclusive
O=C(O)c1cccc(NC(=O)C23CC4CC(C2)CC(n2cnc(Cl)n2)(C4)C3)c1	Pf growth 96h inconclusive (no result: Pf growth 48h)
COc1cccc(-c2nnc(NC(=O)c3ccc4ncsc4c3)o2)c1	HCV inhibitor inconclusive, Pf growth 48h inconclusive, Pf growth 96h 13µM
COc1ccc(CCN(C)C(=O)CCc2nnc(-c3ccccc3)o2)cc1OC	Shiga inhibitor 65, CHX counter 59
CCOc1ccc(OCC(=O)Nc2cc(Cl)ccc2-n2cncn2)cc1	none (no result: HCV inhibitor, Shiga inhibitor, Pf growth 48h, CHX counter, Pf growth 96h)
COc1ccccc1CCNS(=O)(=O)CCNC(=O)c1ccc2c(c1)OCO2	none (no result: Shiga inhibitor, CHX counter)
COc1cccc(NC(=S)N2CCn3c(nc4ccccc43)C2)c1	none
CCOc1cc2c(cc1/C=C/c1noc(C)c1[N+](=O)[O-])OC(C)C2 (configuration not stated)	HCV inhibitor inconclusive, Pf growth 96h inconclusive
O=C(NC(=S)NCCc1ccccn1)c1ccco1	CHX counter 23
CCc1nnc(NC(=O)CSc2nc(-c3ccccc3)cc(-c3ccc(F)cc3)c2C#N)s1	HCV inhibitor inconclusive

Screens deposited in PubChem by National Center for Advancing Translational Sciences (NCATS).
